# From PubChem
# An excerpt weighted towards active compounds, which were near 4.1% of everything screened.
# NALP3 yeast inh = NALP3 inflammasome inhibitors in reconstituted yeast, primary screen, luminescence, uHTS; Yeast reconstituted NLRP3/ASC/caspase-1, beta-gal luminescence, 24 h; AID 2825, 2010; actives 0.39% (n = 330,000); inhibition, % at 10 µM;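 active = inhibition of 50% or more; inactive = inhibition below 50%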;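 note: plate controls were induced DMSO wells for no effect and uninduced yeast grown without galactose for full effect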
# tim10-1 inh = growth inhibitors of tim10-1 mutant yeast, primary screen, luminescence, uHTS | S. cerevisiae tim10-1 ts strain growth, BacTiter-Glo, 24 h | inhibition, % at 20 µM | actives 2.2% (n = 330,000);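 active = inhibition of at least 40%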;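 note: mutant grown at 25 °C; 0% = DMSO wells with yeast and 100% = wells holding no yeast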
# PfHsp90 set2 = growth inhibition of PfHsp90-expressing yeast, primary screen, antimalarial PfHsp90 inhibitor project, S. cerevisiae, BacTiter-Glo luminescence, single point, set 2 | AID 504621, 2011 | actives 0.32% (n = 310,000) | inhibition, % at 9.4 µM | BacTiter-Glo ATP, 48 h; yeast lacking PDR1 and PDR3 efflux regulators;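 active = every replicate shows inhibition above about 80%, whatever the replicate mean, limit read from the data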;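 note: 0% = DMSO neutral controls and 100% = 20 µM radicicol positive controls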
# tim23-1 inh = growth inhibitors of tim23-1 mutant yeast, primary screen, luminescence, uHTS; S. cerevisiae tim23-1 growth, BacTiter-Glo luminescence, 24 h; inhibition, % at 20 µM; actives 1.3% (n = 330,000); AID 463212, 2010;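 active = growth inhibition of the mutant yeast at or above 50%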;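 note: temperature-sensitive mutant grown at 25 °C; plate controls were DMSO-treated mutant yeast for no effect and medium wells lacking yeast for full effect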
# TIM10 inh = growth inhibitors of isogenic TIM10 control yeast, primary screen, counter-screen for tim10-1 yeast inhibitor project, luminescence, uHTS; S. cerevisiae TIM10 strain growth, BacTiter-Glo luminescence, 24 h; inhibition, % at 10 µM; actives 1.4% (n = 330,000); AID 463195, 2010;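 active = inhibition of 40% or more at the single tested concentration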;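 note: wild-type TIM10 isogenic control strain grown at permissive 25 °C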
# NALP1 inh = NALP1 inflammasome inhibitors in reconstituted yeast, colorimetric, S. cerevisiae, triplicate retest; S. cerevisiae NALP1/ASC/caspase-1 growth, X-gal OD620, 72 h; inhibition, % at 10 µM; actives 0.61% (n = 280,000); AID 2071, 2009; in the data active = inhibition mostly above about 24%, no sharp cut-off; inactive = mostly below about 32%
# tim10-1 confirm = growth inhibitors of tim10-1 mutant yeast, confirmation, single concentration, luminescence, S. cerevisiae; shares compounds with tim10-1 inh; S. cerevisiae tim10-1 ts strain growth, BacTiter-Glo, 24 h; inhibition, % at 20 µM; actives 56% (n = 7,400); AID 463213, 2010;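 active = inhibition of yeast growth at or above a set limit in either of two repeat tests at 20 µM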;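 note: tim10-1 mutant grown at permissive 25 °C to find synthetic lethal compounds; 0% = DMSO yeast wells and 100% = medium wells without yeast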
# tim10 confirm = growth inhibitors of wild-type TIM10 yeast, confirmation, counter-screen for tim10-1 synthetic lethality project, single concentration, luminescence, S. cerevisiae; shares compounds with TIM10 inh; S. cerevisiae tim10 strain growth, BacTiter-Glo luminescence, 24 h; inhibition, % at 10 µM; actives 63% (n = 4,600);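 active = inhibition of yeast growth at or above a set limit in either of two replicates at 10 µM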;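 note: this counterscreen used the strain with wild-type TIM10; 0% = yeast with DMSO and 100% = medium wells lacking yeast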
# tim23-1 confirm = tim23-1 mutant yeast growth inhibitors, confirmation, luminescence, single concentration; shares compounds with tim23-1 inh; S. cerevisiae tim23-1 growth, BacTiter-Glo luminescence, 24 h; inhibition, % at 20 µM; actives 83% (n = 4,400); AID 463218, 2010;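 active = inhibition above about 39% in either of two replicate wells at 20 µM, limit read from the data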;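 note: temperature-sensitive tim23-1 mutant grown at 25 °C; 0% = DMSO wells with yeast and 100% = medium wells without yeast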
# * marks the source's active call; other numbers are inactive results; x = no result given; + = active, no number.
SMILES,NALP3 yeast inh,tim10-1 inh,PfHsp90 set2,tim23-1 inh,TIM10 inh,NALP1 inh,tim10-1 confirm,tim10 confirm,tim23-1 confirm
O=C(CSc1ccc(-c2cccnc2)nn1)Nc1ccc(F)c(F)c1,11,9,-8,4,2,5,x,x,x
O=C(/C(=C\c1ccccc1)c1nc2ccccc2[nH]1)c1ccc(Cl)cc1,41,43*,104*,51*,40,20,34*,x,62*
CCCCOc1cccc(-c2nnc(N)s2)c1,2,53*,11,52*,29,-13,36*,x,50*
COc1ccc(-c2cc(C(=O)N(C)Cc3cccc(OC)c3OC)c3ccccc3n2)cc1OC,2,53*,-4,70*,50*,-1,64*,50*,94*
CCOc1ccc(NC(=O)/C(C#N)=C\c2ccc(N3CCCC3)c(C)c2)cc1,x,x,-10,x,x,x,x,x,x
C(=C\c1ccc2ccccc2n1)/c1ccccc1,36,-8,2,25,-2,x,x,x,x
CC(=O)N1CCN(c2nnc(-c3ccccc3)c3ccccc23)CC1,1,-46,19,-58,-30,-15,x,x,x
O=C(OCn1ncc(Cl)c(Cl)c1=O)c1ccc(F)cc1,-3,66*,x,75*,59*,-3,61*,54*,85*
O=C1c2ccccc2NC(c2ccc(Cl)cc2Cl)N1Cc1ccccc1 (centres undefined),13,23,x,35,20,32,x,x,x
Cc1ccc2nc(Cl)c(/C=C/C(=O)c3ccco3)cc2c1,18,44*,12,64*,51*,-2,28,52*,50*
Cc1ccc(C(=O)ONc2ccc(N=O)cc2)cc1,15,58*,x,71*,39,44,49*,x,63*
CCc1nc2sc3ccccc3c(=O)c2c(=O)n1Cc1ccc(OC)cc1,31,40*,8,53*,17,x,31*,x,41*
O=C(Cn1cc([N+](=O)[O-])ccc1=O)NCC(=O)Nc1ccc(F)c(F)c1F,8,-5,6,-4,-8,x,x,x,x
O=C(OCC(O)COC(=O)c1cccnc1)c1cccnc1,5,1,-3,-16,-18,24,x,x,x
COc1ccc(Nc2cc(C)c3cc([N+](=O)[O-])ccc3n2)cc1,32,53*,-1,51*,37,29,53*,x,67*
CC1(C)C[C@H](O)[C@]2(CO)CC[C@]3(C)C(=CCC4[C@@]5(C)CC[C@H](O)C(C)(C)C5CC[C@]43C)[C@@H]2C1 (some centres undefined),41,-19,35,-1,-6,x,x,x,x
CC1=CC(=NOC(=O)c2cccc([N+](=O)[O-])c2)C=C(C)C1=O,8,45*,-7,57*,20,12,36*,x,64*
COc1cccc(CNc2ccc(N3CCCCC3)cc2)c1OC,21,10,-31,15,12,11,x,x,x
Cn1cccc1/C=N/NC(=O)c1cc2ccccc2cc1O,7,-6,-24,-5,7,15,x,x,x
Cc1ccc(S(=O)(=O)N(C)C)cc1NC(=O)CSc1nc2ncc(Cl)cc2[nH]1,5,11,13,9,-1,x,x,x,x
COc1ccc(S(=O)(=O)Nc2ccc3c(c2)C(=O)N([C@H](C)CO)C[C@H](C)[C@@H](CN(C)C(=O)NC2CCCCC2)O3)cc1,24,-4,19,5,3,x,x,x,x
CCCCCCCCNC(=O)/C(C#N)=C/c1ccccc1[N+](=O)[O-],29,50*,110*,83*,64*,33,23,70*,47*
CCc1ccc(NSc2ccccc2[N+](=O)[O-])cc1,27,54*,-8,52*,36,36,43*,x,58*
CCOC(=O)C1CCN(C2=NC(=O)/C(=C/c3ccc(Cl)cc3)S2)CC1,34,49*,-50,50*,32,10,32*,x,44*
Oc1c(Br)cc(C2N=C(c3ccccc3)NO2)cc1Br (centres undefined),7,44*,-3,67*,33,-12,58*,x,68*
SMILES,NALP3 yeast inh,tim10-1 inh,PfHsp90 set2,tim23-1 inh,TIM10 inh,NALP1 inh,tim10-1 confirm,tim10 confirm,tim23-1 confirm
OC(CN1CCN(c2ccccn2)CC1)Cn1c2ccc(Cl)cc2c2cc(Cl)ccc21 (centres undefined),31,47*,-1,55*,-28,-2,21,x,-39
CC1CCN(C(=O)CSc2nc(=O)n3ccccc3n2)CC1,10,-1,24,2,2,x,x,x,x
CCn1cc(C(=O)N2CCCC(C(=O)c3ccc4ccccc4c3)C2)cn1 (centres undefined),2,13,13,14,28,26,x,x,x
CCNc1ccc(Br)cc(C(=O)/C=C/c2ccc(Cl)cc2)c1=O,20,13,12,25,24,29,x,x,x
O=C(NC(=S)Nc1ccccc1N1CCOCC1)c1cccs1,-37,52*,-74,59*,57*,16,36*,38*,60*
Cc1ccccc1OCCN1C(=O)C(=O)c2cccc(C)c21,20,45*,0,60*,23,35,26,x,33
Cc1ccccc1N(CC(=O)NCC1CCCO1)C(=O)CNS(=O)(=O)c1ccc(F)cc1 (centres undefined),1,-8,16,7,-1,16,x,x,x
O=C(N/N=C/c1ccccc1)c1ccco1,8,-14,19,15,-2,-38,x,x,x
CN1CCN(C(=O)c2ccc(CS(=O)Cc3ccc(Cl)cc3)o2)CC1 (centres undefined),-3,7,-5,11,-5,29,x,x,x
O=C(CN1CCCC1)Nc1ccc(Br)cc1[N+](=O)[O-],10,-3,3,-1,0,-8,x,x,x
N#C/C(=C/c1ccccc1[N+](=O)[O-])C(=O)NCc1ccco1,-4,52*,10,60*,60*,34,45*,-25,54*
N#C/C(=C/c1cn(CC(=O)O)c2ccccc12)C(=O)NCc1ccccc1,1,8,1,9,-5,-7,x,x,x
